The values below come from ChEMBL document CHEMBL3988442, “University of Dundee, Small-Polar-MMV Screening Library” (2021).

The structures appear in SMILES notation.

The target of the assay is AMP-activated protein kinase, AMPK (Homo sapiens) (UniProt P54646+O43741+P54619+Q9UGJ0+Q9Y478+Q13131+Q9UGI9). The experiment in a line: AMP-dependent Kinase enzyme assay. An in vitro enzyme assay that detects ADP turnover that is directly proportional to AMPK activity. This uses naive AMPK that is activated during the assay with MK-8722. Further details: scale not given: direction of the effect not stated beside the values. The class given is functional. The settings on record: 30 µM.
Consider `Clc1ccc(COCC2CCN(Cc3ccccn3)CC2)cc1`, for which the Percent Effect was determined as 4.9%. With `c1ccc(Cc2noc(-c3ccc(NCC4COCCO4)nc3)n2)cc1` (centres undefined), the Percent Effect is 8.79%. As for `CSCCC(NC(=O)C1CC1)C(=O)N(C)Cc1ccsc1` (centres undefined), the Percent Effect was -0.745%.

As to `Cc1ccc(C(=O)NC2CCCN(C)C2)c(=O)[nH]1` (centres undefined), the Percent Effect was -3.1%. With `CN(CCc1ccccc1)Cc1c(C2CCOCC2)[nH]c2ncccc12`, the Percent Effect stood at 11.1%. With `CN(c1ncc(S(N)(=O)=O)s1)C1CCC1`, the Percent Effect worked out at 5.05%. In the case of `CN(CCSc1nncn1C(C)(C)C)c1ccccc1`, the Percent Effect stood at 16.1%. Consider `CC(C)NC(=O)C1(Cc2ccccc2-c2cncnc2)CCCNC1` (centres undefined), for which the Percent Effect was determined as 18.8%. With `CC(=O)NCC(=O)N1CCCC(C(=O)c2ccc(C(C)(C)C)cc2)C1` (centres undefined) the figure was 7.51%; with `O=C(C1CC(c2cccc(F)c2)=NO1)N1CCc2ccccc21` (centres undefined), 13.6%; with `c1ccc(CN2CCN(C3CCOC4(CCOCC4)C3)CC2)nc1` (centres undefined), -0.926%. For `Cc1ccc(S(=O)(=O)Cc2nnc(C)n2C)cc1`, the Percent Effect worked out at 6.55%. As for `Cc1ccc(CN(C)C(=O)CNC(C)(C)c2noc(C(C)(C)C)n2)o1`, the Percent Effect is -1.82%. The same measure for `O=C1NCCCCC1NC(=O)N1CCc2ccccc21` (centres undefined): -3.02%; for `N[C@H]1CN(S(=O)(=O)Cc2ccccc2)C[C@@H]1C1CC1`: -5.29%; for `COc1c(C2CCCN2CC(=O)N(C)Cc2ccco2)c(C)nn1C` (centres undefined): 1.41%. As to `COCC1CCN(C(=O)c2cc(O)nc(CC(C)C)c2)CC1`, the Percent Effect was -1.75%. For `COCCC1CCCCN1C(=O)c1coc(COc2ccccc2F)n1` (centres undefined), the Percent Effect is 12.2%. With `Cc1ccc(S(=O)(=O)N2CCN(Cc3ccncc3)CC2)c(Cl)c1`, the Percent Effect is -6.37%.
